Compound activity deposited in PubChem BioAssay by National Center for Advancing Translational Sciences (NCATS).
TDP1 cell CPT: DT40-hTDP1 cell growth loss with CPT; chicken DT40 Tdp1-/-;hTDP1 cells + 20 nM CPT, ATP luminescence, 48 h; Potency, µM (highest dose often 46.2 µM), for the others: at the highest dose activity change, negative = growth inhibition, usual class: inhibitors; actives 12% (n = 420,000); AID 686979; note: % is set by controls: 0 for no effect and ±100 for the full control effect; nearly all actives have a fitted effect of over 55% in size
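Cell growth measured by CellTiter-Glo luminescence after a minimum 48 h, 37 C compound exposure with 20 nM CPT in Tdp1-knockout DT40 cells stably expressing hTDP1, seeded 400/well; qHTS titration format.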
HT1080-NT tox: kills 2HG-producing HT-1080-NT fibrosarcoma cells; HT-1080-NT fibrosarcoma viability, CellTiter-Glo ATP luminescence, 48 h; Potency, µM (highest dose often 46.1 µM), without a hit: top-dose activity, negative = less viability, most hits filed as cytotoxic; actives 1.6% (n = 360,000); AID 686970;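 note: NT is the 2HG producing partner of a matched IDH1 knockdown line; 0% = DMSO-treated cells and -100% = media-only wells without cells; nearly all actives have a fitted effect of over 55% in size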
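Viability of the 2HG-overproducing fibrosarcoma line after 48 hours of compound exposure at 37 degrees C was determined by luminescence with CellTiter-Glo, and concentration-effect curves were then fitted and categorized.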
TDP1 cell noCPT: qHTS for Inhibitors of human tyrosyl-DNA phosphodiesterase 1 (TDP1): qHTS in cells in absence of CPT | actives 15% (n = 420,000) | Potency, µM (highest dose often 46.2 µM), for inactives: top-dose activity change, negative = growth inhibition, hits mostly inhibitors | DT40 Tdp1-/- hTDP1 cells, no CPT, ATP luminescence, 48 h; note: % is set by controls: 0 for no effect and ±100 for the full control effect; nearly all actives have a fitted effect of over 55% in size
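Chicken DT40 Tdp1-/- cells stably complemented with human TDP1 were seeded at 400 cells/well with DMSO in place of 20 nM camptothecin. After compound pinning, cells grew at least 48 hr at 37 °C; viability read by CellTiter-Glo luminescence.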
TGFb SMAD3 inh: TGF-b pathway inhibition; Potency, µM (series often up to 46.1 µM), inactives show at the top dose activity, negative = inhibition, actives largely listed as inhibitors; HepG2 CAGA-GFP TGF-b/SMAD3 reporter, GFP fluorescence, 18 h; TGF-beta stimulated, 500 pg/mL final; AID 588855; actives 1.2% (n = 410,000); note: % is set by controls: 0 for no effect and ±100 for the full control effect; nearly all actives have a fitted effect of over 65% in size
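GFP signal (ex488/em500-530) from TGF-beta-stimulated HEPG2 CAGA-GFP cells, 500 pg/mL final, 18 h at 37 degrees C in DMEM plus 1% FBS, normalized to unstimulated and DMSO-stimulated controls.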
HepG2 tox: HepG2 cytotoxicity, counter-screen for TGF-b inhibitors. HepG2 CAGA-GFP viability, ATP luminescence, 18 h. actives 0.76% (n = 410,000). Potency, µM (doses to about 46.1 µM), for inactives: at the highest dose activity change, negative = cytotoxicity, actives largely listed as cytotoxic
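CellTiter-Glo luminescence gave cytotoxicity after 18 hours at 37 degrees C. The cells were HepG2 CAGA-GFP in 1% FBS DMEM, stimulated with 500 pg/mL TGF-beta after compound addition. %Activity was normalised to no-cell wells (complete cell-killing) and DMSO (no toxicity), and curves were fitted and classified.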
HT1080 IDH1KD tx: kills HT-1080 cells with IDH1 knockdown. actives 2% (n = 360,000). AID 686971. Potency, µM (top dose mostly 46.1 µM), for the others: top-dose activity, negative = toxicity, actives largely listed as cytotoxic. HT-1080 IDH1 knockdown viability, ATP luminescence, 48 h;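 note: 0% = DMSO wells and -100% = cell-free medium wells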
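After a 2 h attachment period, IDH1KD HT-1080 cells took pin-transferred compound for 48 h at 37 °C; ATP-based luminescence after 10 min room-temperature reagent incubation reported viability.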
Starred values were filed as active, the others as inactive; [ ] = dose if it differs, or a comment. Shown are actives, neighbours in structure and some others; about 17% of the full set was active somewhere. Calls come from the whole dose curve; as a rule, active = well fitted curve in the direction sought with a large enough effect; inconclusive = small, poorly fitted or top-dose-only effect, or another doubt; inactive = no such curve, though single readings can be large; an effect the other way counts as inactive or inconclusive. Potency is the fitted concentration of half-maximal effect.

COc1ccc(NC(=O)c2c(NC(=O)CCC(=O)O)sc3c2CCCCC3)cc1 was read as TDP1 cell CPT -8%, HT1080-NT tox -15%, TDP1 cell noCPT -18%, TGFb SMAD3 inh 14%, HepG2 tox -2% and HT1080 IDH1KD tx 5%.
Screening CC(C)c1ccc(NC(=O)C2(C)Cc3c(-c4cccc(C(F)(F)F)c4)ccnc3O2)cc1 (centres undefined) returned TDP1 cell CPT 16µM*, HT1080-NT tox -3%, TDP1 cell noCPT inconclusive, TGFb SMAD3 inh 11%, HepG2 tox -21% and HT1080 IDH1KD tx -22%.
For COc1cc(NC(=O)c2ccc(-c3ccnn3C)c3ccoc23)cc(OC)c1OC the results were TDP1 cell CPT inconclusive, HT1080-NT tox 29%, TDP1 cell noCPT 21µM*, TGFb SMAD3 inh -4%, HepG2 tox -3% and HT1080 IDH1KD tx 1%.
Fc1ccc(-c2nc3c4ccccc4ccn3c2Cc2ccsc2)cc1 was read as TDP1 cell CPT 15µM*, HT1080-NT tox -11%, TDP1 cell noCPT 15µM*, TGFb SMAD3 inh inconclusive, HepG2 tox -19% and HT1080 IDH1KD tx -18%.
Screening Cc1ccc2c(CSc3nncn3C)cc(=O)oc2c1C returned TDP1 cell CPT 5%, HT1080-NT tox 4%, TDP1 cell noCPT 15%, TGFb SMAD3 inh 0%, HepG2 tox 10µM* and HT1080 IDH1KD tx 12%.
For CCc1ccc(NC(=O)CCS(=O)(=O)c2ccc(Cl)cc2)cc1 the results were TDP1 cell CPT inconclusive, HT1080-NT tox 1%, TDP1 cell noCPT inconclusive, TGFb SMAD3 inh -27%, HepG2 tox -15% and HT1080 IDH1KD tx 0%.
Screening COc1ccc(-c2csc(NC(=O)Cc3cc(OC)c(OC)c(OC)c3)n2)cc1OC returned TDP1 cell CPT 21µM*, HT1080-NT tox -11%, TDP1 cell noCPT 18µM*, TGFb SMAD3 inh -7%, HepG2 tox -22% and HT1080 IDH1KD tx inconclusive.
`Cc1c([C@H]2[C@@H](CC#N)C2(C)C)c2ccccc2n1C` gave TDP1 cell CPT -32%, HT1080-NT tox -1%, TDP1 cell noCPT -9%, TGFb SMAD3 inh -23%, HepG2 tox -14% and HT1080 IDH1KD tx 1%.
CCC(=O)N(c1nnc(SCC(=O)Nc2ccc(N3CCOCC3)cc2)s1)C1CC1 was read as TDP1 cell CPT -5%, HT1080-NT tox 7%, TDP1 cell noCPT 21%, TGFb SMAD3 inh -22%, HepG2 tox -3% and HT1080 IDH1KD tx 15%.
For COc1cc2ccccc2cc1C(=O)OCC(=O)c1c(N)n(C)c(=O)n(C)c1=O the results were TDP1 cell CPT -4%, HT1080-NT tox 3%, TDP1 cell noCPT inconclusive, TGFb SMAD3 inh 5%, HepG2 tox 5% and HT1080 IDH1KD tx 0%.
COc1ccc(CCN2CCCC(CN(C)C(=O)c3ccoc3)C2)cc1 (centres undefined) was read as TDP1 cell CPT 5%, HT1080-NT tox -2%, TDP1 cell noCPT 15%, TGFb SMAD3 inh 3%, HepG2 tox -5% and HT1080 IDH1KD tx -5%.
`CC1=NOC(=O)/C1=C\c1ccc(-c2cccc(Cl)c2)o1` gave TDP1 cell CPT 5.8µM*, HT1080-NT tox inconclusive, TDP1 cell noCPT 5.2µM*, TGFb SMAD3 inh inconclusive, HepG2 tox -110% and HT1080 IDH1KD tx 18µM*.
Cc1cnc(C)c(-c2ccc(F)c3c2OC(CNC(=O)Cc2c(F)cccc2F)C3)n1 (centres undefined) was read as TDP1 cell CPT 9% and TDP1 cell noCPT -11%.
Screening Cc1cc(C)c2c(=O)cc(C(=O)Nc3ccc(S(=O)(=O)Nc4nc(C)cc(C)n4)cc3)oc2c1 returned TDP1 cell CPT 12%, TDP1 cell noCPT inconclusive, TGFb SMAD3 inh 23% and HepG2 tox 0%.
`Cc1cc(C(=O)OCC(=O)Nc2cc(S(=O)(=O)N3CCOCC3)ccc2Cl)c(C)o1` gave TDP1 cell CPT -5%, HT1080-NT tox -4%, TDP1 cell noCPT -24%, TGFb SMAD3 inh 2%, HepG2 tox -15% and HT1080 IDH1KD tx 0%.
Screening COc1cc(CNC(C)C23CC4CC(CC(C4)C2)C3)ccc1OCC(=O)NC(C)(C)C (centres undefined) returned TDP1 cell CPT -107%, HT1080-NT tox inconclusive, TDP1 cell noCPT 21µM*, TGFb SMAD3 inh inconclusive, HepG2 tox -59% and HT1080 IDH1KD tx 23µM*.
Screening COc1cccc(/C=N/Nc2nc3ccccc3n3cnnc23)c1O returned TDP1 cell CPT 5.8µM*, HT1080-NT tox -26%, TDP1 cell noCPT 5.8µM*, TGFb SMAD3 inh 0%, HepG2 tox -12% and HT1080 IDH1KD tx inconclusive.
`N=c1ccn(CC(=O)c2ccc(-c3ccccc3)cc2)cc1` gave TDP1 cell CPT 4.6µM*, HT1080-NT tox inconclusive, TDP1 cell noCPT 2.9µM*, TGFb SMAD3 inh inconclusive, HepG2 tox -26% and HT1080 IDH1KD tx 16µM*.
Screening O=C(c1cc2ccccc2o1)N1CCN(S(=O)(=O)/C=C/c2ccccc2)CC1 returned TDP1 cell CPT inconclusive, HT1080-NT tox -15%, TDP1 cell noCPT inconclusive, TGFb SMAD3 inh -1%, HepG2 tox -17% and HT1080 IDH1KD tx -9%.
`O=C(N/N=C/C(Br)=C/c1ccccc1)c1ccccc1F` gave TDP1 cell CPT 12µM*, HT1080-NT tox inconclusive, TDP1 cell noCPT 23µM*, TGFb SMAD3 inh -14%, HepG2 tox -12% and HT1080 IDH1KD tx inconclusive.
`Cc1ccc(C)c(CSc2nc(-c3ccccc3F)nc3c2Cc2c(CO)cnc(C)c2O3)c1` gave TDP1 cell CPT -12%, TDP1 cell noCPT -14%, TGFb SMAD3 inh -4% and HepG2 tox -2%.
For CCC1CCCCN1S(=O)(=O)c1ccc(NC(=O)c2cccs2)cc1 (centres undefined) the results were TDP1 cell CPT 23µM*, HT1080-NT tox inconclusive, TDP1 cell noCPT 16µM*, TGFb SMAD3 inh inconclusive, HepG2 tox -57% and HT1080 IDH1KD tx -29%.
